Test results: PubChem BioAssay AID1863 (Southern Research Specialized Biocontainment Screening …, 2009)
Several values for one entry are separate records, joined by “and”; a condition that tells them apart may be missing. Equal entries are not always repeated. Screen size: about 300,000 compounds; about 480 (0.16%) were called active.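 How the source made its calls: active means inhibition over 29.93%, a cutoff 3 SD above the screen mean, later confirmed by dose response; inconclusive means inhibition over 29.93% but no dose response follow-up; inactive means inhibition at most 29.93% or unconfirmed.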 A selection follows. Results with a measured potency or affinity are listed apart.

experiment: PhoP-dependent GFP reporter repression – Salmonella Typhimurium, primary screen (AID 1863);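 further: 0% = low Mg2+ inducing control and 100% = high Mg2+ repressing control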; details: S. Typhimurium PhoP-regulated promoter GFP reporter, 4 h; at 50 µM; hits give high values

inhibition, inactive:
CC(NC(=O)CCNC(=O)c1ccccc1Cl)C1CC2CCC1C2 (stereo not drawn) 10.5%, Cc1cccc(Nc2cc(=O)[nH]c(=O)[nH]2)c1C 11.8%, Nc1nc(Cl)nc2c1ncn2[C@@H]1O[C@H](CO)[C@@H](O)[C@H]1O -6.56% and 6.76%, Nc1ccn([C@@H]2O[C@H](CO)[C@@H](O)[C@@H]2O)c(=O)n1 -7.73% and -0.16%, Nc1ncnc2c1ncn2[C@@H]1O[C@H](CO)[C@@H](O)[C@H]1O 3.62%, NC(=O)c1ncn([C@@H]2O[C@H](CO)[C@@H](O)[C@H]2O)c1O 2.19%, Nc1ccn([C@@H]2O[C@H](CO)[C@@H](O)C2O)c(=O)n1 (stereo partly drawn) -5.08% and -1.41%, Nc1cnn(C2OC(CO)C(O)C2O)c(=O)n1 (stereo not drawn) -3.56%, Cc1cc(C)c(NC(=O)CNC(=O)CN2C(=O)NC3(CCCc4ccccc43)C2=O)c(C)c1 (stereo not drawn) 0.74%, Cc1cccc(Nc2nccc(N(C)C)c2C#N)c1 -5.86%, COc1ccc(-c2noc(CCC(=O)NCCN3CCN(c4ccccc4F)CC3)n2)cc1 -6.34%, O=C(Nc1cccc2ccccc12)N1CC=C(c2ccccc2)CC1 8.64%, CC(CN1CCCCC1)C(=O)NN (stereo not drawn) 2.4%, O=C(CNC(=O)c1ccccc1F)N/N=C/c1cn[nH]c1-c1ccccc1 -11.6%, Cc1cc(OCC(=O)OCC(=O)N(C)c2c(N)n(Cc3ccccc3)c(=O)[nH]c2=O)ccc1Cl -6.01%, O=C(NCC1CCCO1)c1cccnc1Nc1ccccc1F (stereo not drawn) 8.77%, CC1=C(C(=O)Nc2cccc([N+](=O)[O-])c2)C2(CCC(C)CC2)OC1=O (stereo not drawn) -3.06%, O=C(Cc1ccc(-n2c(=O)[nH]c3ccsc3c2=O)cc1)NCc1cccnc1 0.29%, CNC(=S)Nc1cc(C(F)(F)F)ccc1Cl 4.05%, COc1cc(/C=C/C(=O)O)ccc1O -9.92%, COc1cc(/C=C/C(=O)CC(=O)/C=C/c2ccc(O)c(OC)c2)ccc1O 8.28%, O=C(Cn1c(=O)oc2cc(S(=O)(=O)N3CCCC3)ccc21)Nc1ccccc1Br -3.67%, CCNc1nc(NC(C)C)nc(OCC)n1 -7.28%, CCO[C@@H]1OC(C(=O)N2CCN(Cc3ccc4c(c3)OCO4)CC2)=C[C@H](C2CCCCC2)[C@H]1CCCO 2.5%, CCCCCCCNC(=O)C1(CC2CC(c3ccccc3)=NO2)CCNCC1 (stereo not drawn) 0.18%, CCCCCCCNC(=O)C1(CC2CC(c3ccc(Cl)cc3)=NO2)CCN(C(=O)C2(C)CC2)CC1 (stereo not drawn) -5.4%, CCCCCCCNC(=O)C1(CC2CC(c3cccc(Br)c3)=NO2)CCN(C(=O)OC(C)(C)C)CC1 (stereo not drawn) -0.33%, CCCCCCCNC(=O)C1(CC2CC(c3cccc(Br)c3)=NO2)CCN(C(=O)C2CCCC2)CC1 (stereo not drawn) 12.9%, Cc1ccccc1C(=O)Nc1ccccc1NC(=O)c1ccccc1Br -5.42%, CCc1nc(C)cn1S(=O)(=O)c1cc(Br)ccc1OC 1.41%, COC(CNC(=O)C(=O)NCC1OCCN1C(=O)c1ccc(Cl)cc1)OC (stereo not drawn) 12.8%, CC(C)C[C@H](NC(=O)N1CCn2c1nc1ccccc12)C(=O)NCc1ccco1 -1.56%, CCn1ncc([N+](=O)[O-])c1C(=O)Nc1ccc(C)c(C)c1 -7.66%, CN(C)c1ccc2nc3ccc(=[N+](C)C)cc-3sc2c1 -2.55%, Cc1cc2nc(N)sc2cc1C 3.73%, CC1(C)Cn2c(nnc2-c2ccccc2)S1 -3.09%, O=c1[nH]c2ccccc2c(O)c1-c1ccccc1 1.77%, CC[n+]1c(/C=C/c2ccc(OC)c(OC)c2)ccc2ccccc21 -6.54%, CN(C)c1ccc(/C=C/c2ccc3ccccc3n2)cc1 0.11%, CN(CCCS(=O)(=O)[O-])c1ccc(/C=C/c2ccc3ccccc3[n+]2C)cc1 0.91%, C[n+]1c(/C=C/c2ccc(O)cc2)ccc2ccccc21 18.4%, CN(C)c1ccc(/C=C/c2cccc[n+]2[O-])cc1 -8.32%, CC[n+]1ccccc1/C=C/c1ccc(N(C)C)cc1 -19.2%, Cc1ccc(-n2ccnc(SCC(=O)NC3CCCC3)c2=O)cc1Cl -4.24%, COc1ccc(OC)c(NC(=O)C2CCN(C(=O)c3cccs3)CC2)c1 2.52%, O=C(c1cc(F)ccc1F)C1CCCN(C(=O)c2ccco2)C1 (stereo not drawn) -3.85%, COc1ccccc1N1CCN(C(=O)Nc2cccc(Cl)c2)CC1 -5.86%, Cc1c(OCC(=O)NC(Cc2ccc(Cl)cc2)C(=O)O)ccc2c(-c3ccccc3)cc(=O)oc12 (stereo not drawn) -1.09%, COc1cc(/C=C2/CC(C)OC2=O)c([N+](=O)[O-])cc1OC (stereo not drawn) 0.79%, Cc1ccsc1C(C(=O)NCc1ccccc1)N(C(=O)c1csnn1)c1ccccc1 (stereo not drawn) 12.3%, CCc1c(C)nc(N)c(C#N)c1-c1ccccc1 4.1%, O=C1CC(c2ccccc2)CC(O)=C1C=Nc1ccccc1 (stereo not drawn) -10.4%, COc1ccc(C)cc1NC(=O)NNC(=O)C1CCC(C(C)(C)C)CC1 (stereo not drawn) -7.11%, CSc1ccc(CN(C)CC(=O)NCc2ccccc2)cc1 -8.5%, O=C(c1cc2nc(-c3ccco3)cc(C(F)(F)F)n2n1)N1CCN(c2ccc(F)cc2)CC1 -5.29%, CCCC[n+]1c2ccccc2cc2ccccc21 20.6%, CCCCCCCCC[n+]1cccc2c3ccccc3ccc21 -3.12%, CCCCCCCC[n+]1cccc2c3ccccc3ccc21 0.34%, CCCCC[n+]1cccc2c3ccccc3ccc21 -3.43%, Cc1cc(-n2cc(Br)c(=O)[nH]c2=O)nc(-c2ccccc2)n1 -4.05%, O=C(C1CCC1)N1CCc2cc(S(=O)(=O)NCCN3CCN(c4ccccc4F)CC3)ccc21 13.8%, Cc1cc(C)cc(NC(=O)CC2NCCNC2=O)c1 (stereo not drawn) -1.2%, O=C(CC1CCS(=O)(=O)C1)Nc1ccc[nH]c1=O (stereo not drawn) -5.21%, Cc1sc2ccccc2[n+]1CC(=O)c1ccccc1 2.11%, Cc1sc2cc3c(c(C(=O)c4ccccc4)[n+]2c1C)-c1cccc2cccc-3c12 -2.96%, CCn1cc(C(=O)NN)c(=O)c2cc(F)c(N3CCN(C)CC3)cc21 3.03%, CCn1cc(C(=O)NCC(C)C)c(=O)c2cc(F)c(N3CCN(C(=O)c4ccco4)CC3)cc21 5.43%, CCn1cc(C(=O)N[C@H](C)c2ccccc2)c(=O)c2cc(F)c(N3CCN(C)CC3)cc21 4.39%, CCCNC(=O)c1cn(CC)c2cc(N3CCN(C(=O)c4ccco4)CC3)c(F)cc2c1=O -3.25%, CCn1cc(C(=O)NCCC(C)C)c(=O)c2cc(F)c(N3CCN(C)CC3)cc21 8.97%, COc1ccc(CC2(CO)CCN(C(C)COc3ccccc3)CC2)cc1 (stereo not drawn) -5.24%, O=C(NC(=S)Nc1ccc(S(=O)(=O)Nc2ncccn2)cc1)c1ccc(Br)cc1 -1.85%, Cc1cccc(NC(=O)c2cc(NC(=O)C3CC=CCC3C(=O)O)ccc2N2CCOCC2)c1 (stereo not drawn) 13.8%, CCN(CC(=O)Nc1c(F)cccc1F)C(=O)C1(c2ccccc2)CC1 -5.13%, CCC(=O)c1cn(CC(=O)NCc2cccnc2)c2ccccc12 3.99%, Cc1cc(C)cc(OC(=O)CCN2C(=O)C3C4C=CC(C5CC45)C3C2=O)c1 (stereo not drawn) 1.31%, CCOc1ccc2nc(NC(=O)C3CCN(S(=O)(=O)c4cnc[nH]4)CC3)sc2c1 1.27%, CN(C)c1cccc(C(=O)OCC(=O)N2CCc3ccccc3C2)c1 -2.35%, CC1CCN(c2nc3c(c(=O)n(C)c(=O)n3C)n2Cc2ccccc2)CC1 0.23%, O=[N+]([O-])c1ccc(NC(=S)NCC(c2cccnc2)N2CCOCC2)cc1 (stereo not drawn) -4.57%, CCCCNC(=O)c1cn(CC)c2cc(N3CCN(C(=O)c4ccco4)CC3)c(F)cc2c1=O -7.68%, CCCCCNC(=O)c1cn(CC)c2cc(N3CCN(C)CC3)c(F)cc2c1=O 4.54%, C/C(=N\OC(=O)c1ccc(F)cc1)c1ccc(F)c(F)c1 -1.74%, O=C(OCc1ccc(COC(=O)c2ccccn2)cc1)c1ccccn1 -1.35%, CCOC(=O)C1CCCN(Cc2sccc2C)C1 (stereo not drawn) 7.84%, C[C@H](NC(=O)C1CCN(S(=O)(=O)c2ccccc2)CC1)C(=O)NCc1cccc(C(F)(F)F)c1 -1.18%, COC(=O)n1c(=O)oc2cc(S(=O)(=O)N3CCOCC3)ccc21 7.81%, CN(C)C(=O)CN1C(=O)c2cccc3cccc1c23 8.86%, O=C(Nc1ccc2ncccc2c1)c1cc(Cl)ccc1Cl 0.12%, O=C(NCc1ccccc1)C(c1cccnc1)N(C(=O)c1ccccn1)c1ccc(F)cc1 (stereo not drawn) 2.95%, Cc1ccc(S(=O)(=O)N/N=C2\C(=O)C3(C)CCC2C3(C)C)cc1 (stereo not drawn) 4.91%, COc1ccc(NS(=O)(=O)c2ccc(NC(=S)NC(=O)c3cccnc3)cc2)nn1 10.7%, COc1nccnc1NS(=O)(=O)c1ccc(NC(=S)NC(=O)c2cccnc2)cc1 36%
